In all, about 16,000 compounds went through this assay and about 4,000 (25%) were called active. Another 26% or so got no clear call; they are omitted. These entries were drawn from the full list. Values without a mark were called inactive. The call rests on the fitted dose curve; in most records, active means well fitted curve in the direction sought with a large enough effect; inconclusive means small, poorly fitted or top-dose-only effect, or effect the other way; inactive means no such curve, though single readings can be large or run the other way.
Target: Cytochrome P450 2C9 (Homo sapiens) (UniProt P11712)
Experiment: Cytochrome panel assay with activity outcomes
Conditions: recombinant CYP, pro-luciferin dealkylation, luminescence, p450-cyp2c9; series mostly up to 57.1 µM; activity, negative = inhibition: at the top concentration
On the % scale 0 is the no-effect control and ±100 the full control effect.

Sequence of Cytochrome P450 2C9 (Homo sapiens) (P11712 whole entry, looked up): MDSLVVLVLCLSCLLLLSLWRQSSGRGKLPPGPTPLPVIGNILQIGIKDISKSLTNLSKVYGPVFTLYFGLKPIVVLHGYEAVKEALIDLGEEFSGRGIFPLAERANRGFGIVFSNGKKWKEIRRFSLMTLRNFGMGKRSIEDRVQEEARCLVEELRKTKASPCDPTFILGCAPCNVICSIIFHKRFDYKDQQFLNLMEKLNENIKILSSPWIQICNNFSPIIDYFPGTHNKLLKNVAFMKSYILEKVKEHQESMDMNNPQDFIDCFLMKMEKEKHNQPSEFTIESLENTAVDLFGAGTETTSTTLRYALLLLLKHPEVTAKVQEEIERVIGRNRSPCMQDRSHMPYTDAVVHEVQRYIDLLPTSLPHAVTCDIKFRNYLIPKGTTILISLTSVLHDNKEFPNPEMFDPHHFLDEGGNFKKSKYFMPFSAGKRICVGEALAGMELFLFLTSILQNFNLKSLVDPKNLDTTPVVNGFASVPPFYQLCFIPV

SMILES | AC50 | activity, negative = inhibition
CCCCOC(=O)C1=C(C)Nc2ncnn2C1c1cc(OC)ccc1OC (stereo not given) | 7.94 µM (active) | –
CCC1=NN(C(=O)CCc2ccccc2)C(O)(C(F)(F)F)C1 (stereo not given) | 4.47 µM (active) | –
COc1ccc(N(CC(=O)Nc2cccc(C)c2)S(=O)(=O)c2c(C)n[nH]c2C)cc1 | 1.41 µM (active) | –
NS(=O)(=O)c1cc2c(cc1Cl)=NC(CCC(=O)O)=NS=2(=O)O | – | 3.24% [at 11.4 µM]
COc1cccc(Cn2c(=O)c(-c3cccc(C#N)c3)nc3cnc(Nc4ccccc4)nc32)c1 | – | -19.8%
CC(=O)NNC(=O)C(O)(c1ccccc1)c1ccccc1 | – | -3.75%
O=S(=O)(O)c1ccc(N=Nc2ccc3c(S(=O)(=O)O)cccc3c2O)c2ccccc12 | – | -12.3% [at 11.4 µM]
CC(Oc1ccccc1)C(=O)Nc1nc2c(s1)C(=O)CC(C)(C)C2 (stereo not given) | 6.31 µM (active) | –
COc1ccc2[nH]cc(CCNc3ncncc3-c3ccc(N(C)C)cc3)c2c1 | 0.501 µM (active) | –
O=C(O)CSc1ccn(Cc2ccccc2)c1 | – | -1.85% [at 11.4 µM]
COc1ccc(C(=O)N2CCC3(CCCN(Cc4ccccc4)C3)CC2)cc1 | – | 4.43%
COCCn1c(=O)c(-c2ccc(F)c(F)c2)nc2cncnc21 | inactive | –
Cc1cnc(CNc2cc(-c3cccnc3)ncn2)cn1 | – | 6.31% [at 2.29 µM]
CO[C@@H]1COC(=O)[C@H](COCc2ccccc2)NC(=O)C/C=C\[C@@H](C)[C@H](OC)COC(=O)[C@@H](C)NC(=O)C/C=C\[C@H]1C | – | -22.8% [at 11.4 µM]
CCOC(=O)CC1NC(=O)c2ccccc21 (stereo not given) | – | -12.7%
COC(=O)c1cc(=O)n(C2CC2)c(=NC2CC2)s1 | – | 18.9%
CN(C)c1ncc2ncc(=O)n(CCc3ccccc3)c2n1 | 6.31 µM (active) | –
O=C(N/C(=C/c1ccc(Br)cc1)c1nc2ccccc2[nH]1)c1ccco1 | – | -21.8%
O=C(O)[C@@H]1C[C@@H](C(=O)O)N1 | – | -20.1%
O=C(O)COc1c(Cl)cc(Cl)c2cccnc12 | – | 15.5% [at 11.4 µM]
COc1ccc(C(=O)NC(CO)c2nnc(SCc3ccc(Cl)c(Cl)c3)n2C)cc1 (stereo not given) | 14.1 µM (active) | –
CCOc1ccc(N(C(C)C(=O)N/N=C(\C)c2cccc(NC(=O)c3ccccc3)c2)S(C)(=O)=O)cc1 (stereo not given) | 3.98 µM (active) | –
Cc1ccc(COc2ccc(Br)cc2/C=N/O)cc1 | 2.82 µM (active) | –

SMILES | AC50 | activity, negative = inhibition
N[C@@H](Cc1cc(CP(=O)(O)O)cc(-c2ccccc2Cl)c1)C(=O)O | – | -7.75%
Cn1c(=O)c2[nH]c(COCc3nc4c([nH]3)c(=O)n(C)c(=O)n4C)nc2n(C)c1=O | – | 7.37% [at 11.4 µM]
Fc1ccc(-c2[nH]ncc2-c2nnnn2-c2ccccc2)c(F)c1 | 7.94 µM (active) | –
Cc1ccc(/C=C2\SC(=S)N(CCCC(=O)Nc3ccccn3)C2=O)cc1 | 5.01 µM (active) | –
CCOC(=O)c1cc(C(=O)OCC)cc(-n2cc(O)c(C(=O)OCC)n2)c1 | – | -29.4%
CCN1CC=C2C(C#N)=C(N)C(C#N)(C#N)[C@H](c3ccoc3)[C@H]2C1 | – | -27.5%
O=C(Nc1cccc(F)c1)N1CCC2(CCNCC2)CC1 | – | 1.17%
CCOc1cc(CNCCc2ccc(S(N)(=O)=O)cc2)cc(Cl)c1OCc1ccccc1 | 12.6 µM (active) | –
CC(CO)Nc1nc(SCc2ccccc2)nc2sc3c(c12)CCC3 (stereo not given) | 4.47 µM (active) | –
Fc1ccc(-c2cn3cc(C(F)(F)F)cc(Cl)c3n2)cc1 | 4.47 µM (active) | –
CCOC(=O)c1cc(CC)sc1NC(=O)C(c1ccccc1)c1ccccc1 | 6.31 µM (active) | –
CCc1nc(SCC(=O)NCCc2ccccc2)c2oc3ccccc3c2n1 | 1.12 µM (active) | –
CCN(c1ccccc1)S(=O)(=O)c1ccc(NC(=S)NC(=O)c2ccc(Br)o2)cc1 | 1.58 µM (active) | –
O=C(O)CSc1cc(C(F)(F)F)nc(-c2ccccn2)n1 | – | -7.48%
COCC(=O)N1CCC[C@@]2(CCN(C(c3ccccc3)c3ccccc3)C2)C1 | – | -20.6%
Cc1cccc(CNc2nc(-c3ccccc3CN(C)C)nc3ccccc23)c1 | – | -1.33% [at 2.29 µM]
Cc1nc(SC(C(=O)c2ccccc2)c2ccccc2)n[nH]1 (stereo not given) | 4.47 µM (active) | –
Cn1c(=O)c2[nH]c(CCCCc3nc4c([nH]3)c(=O)n(C)c(=S)n4C)nc2n(C)c1=S | – | -2.51% [at 11.4 µM]
COc1cccc(-c2noc(-c3cccnc3)n2)c1 | 15.8 µM (active) | –
Cc1ncc(CSC(=N)N)n1Cc1ccccc1 | – | -16.1% [at 11.4 µM]
CCc1cc2c(NCc3ccco3)ncnc2s1 | 4.47 µM (active) | –
Nc1ccc(Nc2ccccc2)cc1 | 8.91 µM (active) | –

— PubChem BioAssay AID1851 (National Center for Advancing Translational Sciences (NCATS), 2009)
